Results: PubChem BioAssay AID492998 (Southern Research Specialized Biocontainment Screening …, 2010)
About 550 (24%) of roughly 2,300 compounds were called active. The rule behind the calls is not given here. The list is a sample of the results. Entries that show only a call come without a potency. Potency and affinity values are given separately.

Assay: Vero E6 cell cytotoxicity, dose response, cytotoxicity control for non-replicating M. tuberculosis project, secondary assay (AID 492998)
Settings: series mostly up to 20 µM

SMILES	outcome
CC(C)c1nnc(NC(=O)c2cc3cc(Br)ccc3oc2=O)s1	inactive
CCCC(=O)Nc1cccc(-c2nc3ccccc3c(=O)o2)c1	inactive
O=C(Oc1ccc(/C=N/O)cc1)c1ccccc1Cl	inactive
O=C(NCCN1C(=O)S/C(=C\c2ccccc2F)C1=O)C1CCN(S(=O)(=O)c2cccs2)CC1	inactive
O=C(O)CCCCCN1C(=O)/C(=C\c2ccncc2)SC1=S	inactive
CN1C(=O)/C(=C/c2cccc(Cl)c2)Sc2ccc(C(=O)N3CCCC3)cc21	inactive
O=C(COC(=O)CCN1C(=O)/C(=C\C=C\c2ccccc2)SC1=S)Nc1cc(F)ccc1F	inactive
O=C(CC1CC2CCC1C2)NCc1cccs1 (stereo unspecified)	inactive
CCOc1ccc(-c2cc(CCCC(=O)NCCC(C)C)no2)cc1	inactive
Cc1ccc(N2C(=O)CC(Sc3nccc(C)n3)C2=O)cc1 (stereo unspecified)	inactive
Cc1cccc(C2=N/C(=C\c3cccnc3)C(=O)O2)c1	inactive
Cc1ccc(-c2noc(CCC(=O)Nc3cccc(C#N)c3)n2)cc1	inactive
CCNc1nc(NC(C)(C)C)nc(N2CCCCC2)n1	inactive
COc1cc(NC(=O)C/C(C)=N/NC(=O)c2cccs2)c(OC)cc1Cl	inactive
O=C(OCC(=O)N1CCCc2ccccc21)c1ccc(S(=O)(=O)C(F)F)cc1	inactive
CCOC(=O)COc1ccc2c(c1)C(=O)CC(C)(c1cccnc1)O2 (stereo unspecified)	inactive
O=C(N/N=C/c1ccc[nH]1)c1ccc2c(c1)OCO2	inactive
O=C(N/N=C\c1ccccc1OCc1ccccc1)c1ccco1	inactive
CC(/C=C/c1ccccc1)=N\NC(=O)c1ccc2c(c1)OCCO2	inactive
C/C(=N\NC(=O)c1cccs1)c1ccc2c(c1)OCO2	inactive
Cc1occc1C(=O)N/N=C/c1ccc[nH]1	inactive
O=C(Oc1cccc2cccnc12)c1ccc2c(c1)OCCO2	inactive
COCCCn1c(=NC(=O)c2ccccc2)c(C#N)cc2c(=O)n3cccc(C)c3nc21	inactive
CCOC(=O)COc1c(-c2ccc(OC)cc2)oc2ccccc2c1=O	inactive

SMILES	outcome
O=C1CC(N2CCN(c3ccc(F)cc3)CC2)C(=O)N1Cc1ccccc1 (stereo unspecified)	inactive
O=C1NCC(O)=C1C=Nc1ccccc1O	inactive
COC(=O)c1cccc(COC(=O)c2cc3ccccc3oc2=O)c1	inactive
CN(CCCCOc1ccc(F)cc1)Cc1ccccc1	inactive
O=C(Nc1ccn(Cc2ccccc2)n1)c1ccc(F)cc1	inactive
O=C(c1ccc([N+](=O)[O-])cc1[N+](=O)[O-])N1CCc2ccccc21	inactive
CCOC(=O)c1ccc(COC(=O)c2ccc(-c3nnc(-c4ccccc4)o3)cc2)o1	inactive
CC(/C=C/c1cccc([N+](=O)[O-])c1)=N\NC(=O)c1ccncc1	inactive
NC(=O)C1(N2CCCCC2)CCN(C2CC(=O)N(CCc3ccccc3)C2=O)CC1 (stereo unspecified)	inactive
COC(CNC(=O)c1ccc2c3c(onc13)-c1ccccc1C2=O)OC	inactive
O=[N+]([O-])c1cc(N=Nc2ccc3ccccc3c2)ccc1O	inactive
CCCCCCOc1ccc(N2C(=O)CC(N3CCN(C(=O)c4ccco4)CC3)C2=O)cc1 (stereo unspecified)	inactive
O=C(Oc1ccccc1)c1ccc(NC(=O)c2ccco2)cc1	inactive
O=C(/C=C/Nc1ccccc1O)c1ccco1	inactive
Nc1nnc(SCCCC(=O)c2ccc(Br)cc2)s1	inactive
CC(=O)c1c(C)n(C)c2ccc(OC(=O)c3ccco3)cc12	inactive
COc1cc(OC)cc(OC(=O)c2ccc3c(=O)n4c(nc3c2)CCC4)c1	inactive
COc1ccc(N2C(=O)CC(Sc3nc4ccccc4s3)C2=O)cc1OC (stereo unspecified)	inactive
COc1ccc(C(=O)CCS(=O)(=O)c2ccc(C)cc2)cc1OC	inactive
O=C1Nc2ccc(Br)cc2/C1=C/C(=O)c1ccc2c(c1)OCO2	inactive
O=C(N/N=C/C=C/c1ccccc1)c1cccs1	inactive
c1ccc(-c2nnc(SCc3nnc(-c4cccs4)o3)o2)cc1	inactive
CCOC(=O)Cc1nc2cc(Cl)ccc2o1	inactive
O=C1c2ccccc2CC1Sc1nnc(-c2ccncc2)o1 (stereo unspecified)	inactive

SMILES	outcome
CCn1cc(C(=O)O)c(=O)c2cc(F)c(N3CCN(C(=S)NC(=O)c4ccccc4)CC3)cc21	inactive
O=C(COc1ccc(Cl)cc1)Nc1ccc(Cl)cn1	inactive
COc1cccc(COC(=O)CCNC(=O)c2ccc(Cl)cc2)c1OC	inactive
CC(/C=C/c1ccco1)=N\NC(=O)c1cccc(Cl)c1	inactive
CN(C)CC/C=C1/c2ccc(F)cc2Sc2ccc(Cl)cc21	inactive
O=C(COC(=O)c1ccc(Cl)s1)c1ccc[nH]1	inactive
O=C(NC(=S)Nn1cnc2c(cnn2-c2ccccc2)c1=O)c1ccccc1	inactive
CC(NC(=O)c1cc([N+](=O)[O-])cc([N+](=O)[O-])c1)c1ccc(-n2ccnc2)cc1 (stereo unspecified)	inactive
Cc1cccc(C)c1NC(=O)c1sc(N)nc1-c1ccccc1	inactive
O=C(COC(=O)Cc1ccc(Br)cc1)Nc1ccc(N2CCOCC2)cc1	inactive
O=C(COC(=O)c1cc2ccccc2oc1=O)Nc1ccc(F)cc1F	inactive
Clc1ccc(OC2CCN(Cc3nc(CC4CC4)no3)CC2)cc1	inactive
CCOC(=O)CCSc1n[nH]c(=S)s1	inactive
C(=C\c1ccccc1)/CSc1nc2ncccc2[nH]1	inactive
CC(C)=CCN1CCN(Cc2cn(C(C)C)c3ccccc23)CC1CCO (stereo unspecified)	inactive
Cc1ccc(/C=C2\SC(N3CCCC3)=NC2=O)cc1	inactive
CC(C)N1C(=O)NC(=O)C2(Cc3cc([N+](=O)[O-])ccc3N(C)C2c2ccccc2)C1=O (stereo unspecified)	inactive
Cc1ccc(OCC(=O)Nc2ccc([N+](=O)[O-])cc2)cc1	inactive
Cc1ccc(NC(=O)COCC(=O)Nc2ccc(C)cc2)cc1	inactive
O=[N+]([O-])c1c(Nc2ccccn2)cc(Cl)c2nonc12	inactive
NC(N)=N/N=C/c1cccc([N+](=O)[O-])c1O	inactive
O=C(N/N=C/C=C/c1ccccc1[N+](=O)[O-])c1ccncc1	inactive
O=C(N/N=C/c1cccc([N+](=O)[O-])c1O)c1cccs1	inactive
COc1cc(Cl)cc(/C=N/NC(N)=O)c1O	inactive

SMILES	outcome
O=C(NNc1nc2ccccc2s1)Nc1ccc(F)cc1	inactive
CC1CCC/C(=C\Nc2ccc(C(=O)O)c(O)c2)C1=O (stereo unspecified)	inactive
Oc1ccccc1Nc1nc(NCC2CCCO2)c2ccccc2n1 (stereo unspecified)	inactive
CCSc1nsc(NC(=O)Nc2ccc(F)cc2F)n1	inactive
Clc1ccc(OCCCCN2CCc3ccccc3C2)cc1	inactive
COc1ccc(CC(=O)Nc2nccs2)cc1OC	inactive
COc1ccc(CCNc2cc(-c3ccccc3)nc3ncnn23)cc1	inactive
CCOC(=O)Cn1c(C)c(Br)c(=O)c2cccc(C)c21	inactive
FC(F)(F)c1nc(SCc2ccc(Cl)cc2Cl)n[nH]1	inactive
CC1CCCN(CCC(=O)c2ccc(Br)cc2)C1 (stereo unspecified)	inactive
CNc1nnc(Sc2ncccc2[N+](=O)[O-])s1	inactive
CN(CC(=O)Nc1ccc(C#N)cc1)Cc1ccc(Cl)c(Cl)c1	inactive
COC(=O)COc1ccc2c(=O)c(Oc3ccccc3)c(C)oc2c1	inactive
Cc1ccc(C(=O)N/N=C/c2cccc3ccccc23)cn1	inactive
Cc1nn(C)cc1/C=N/NC(=O)c1sc2ccccc2c1Cl	inactive
Cc1[nH]nc2c1C(c1ccc(OC(=O)c3ccco3)cc1)C(C#N)=C(N)O2 (stereo unspecified)	inactive
CCC(=O)c1ccc(OCC(=O)OCC(=O)N2CCc3ccccc3C2)cc1	inactive
O=C1NC(=O)C(=Cc2ccc(Oc3ccc([N+](=O)[O-])cc3)cc2)C(=O)N1	inactive
CO/N=C/CC(=O)c1ccc(OC)cc1	inactive
COc1ccc(/C(=N/O)C(C)(C)NO)cc1	inactive
C/C(=N/Nc1ccnc2cc(Cl)ccc12)c1ccc(N)cc1	inactive
CCC(C)(C)c1ccc(OCC(=O)Nc2ccncc2)cc1	inactive
O=C(Nc1nnc(-c2ccc(Cl)cc2)o1)C1=COCCO1	inactive
O=C(Nc1nnc(-c2ccc(Cl)cc2)o1)c1nc2ccccc2s1	inactive

SMILES	outcome
O=C(COc1ccccc1)Nc1nnc(-c2ccc(Cl)cc2)o1	inactive
O=C(Nc1nnc(-c2ccc(Cl)cc2)o1)c1cccc(N2C(=O)CCC2=O)c1	inactive
COC(=O)COc1cccc(/C=N/NC(=O)CCSc2ccccc2)c1	inactive
Cc1ccc(-c2cc(C(F)(F)F)n3nc(C(=O)NCCCn4ccnc4)cc3n2)cc1C	inactive
CCc1cc2c(=O)n(C(C)C(=O)OC3CCCCC3)cnc2s1 (stereo unspecified)	inactive
CCCCn1c(O)c(/C=C2/C=CC=N2)c(=O)[nH]c1=O	inactive
N=C1/C(=C\c2coc3ccccc3c2=O)C(=O)N=C2SC=CN12	inactive
CCOC(=O)C1CCN(c2nc3cc(OC)ccc3cc2C#N)CC1	inactive
COC(=O)c1cccc(NC(=O)COc2cccc([N+](=O)[O-])c2)c1	inactive
O=C(NNC1CC(=O)N(c2ccccc2)C1=O)c1ccco1 (stereo unspecified)	inactive
COC(=O)c1ccc(Cn2cc(C(F)(F)F)cc([N+](=O)[O-])c2=O)cc1	inactive
O=C(CC1CCCCC1)NCc1ccccc1	inactive
Cc1nnc(N/N=C/c2ccc(-c3ccccc3F)o2)n1N	inactive
COC(=O)CCn1c(C)cc(C(=O)COc2ccccc2C(N)=O)c1C	inactive
Clc1ccc2c(N3CCCC3)ccnc2c1	inactive
O=c1oc(-c2cccs2)nc2c1cnn2-c1ccccc1	inactive
Fc1ccc(-c2nn(-c3ccccc3)cc2CNCc2ccccc2)cc1	inactive
CSc1ccccc1C(=O)NCc1ccc(S(N)(=O)=O)cc1	inactive
Cc1[nH]n(-c2ccccc2)c(=O)c1C=Nc1cnc2ccccc2c1	inactive
O=C(COC(=O)c1ccccc1Cl)NCCC1=CCCCC1	inactive
